# Most compounds without a hit are left out; they make up all but 0.34% or so of the library.
# Chronic BCR inh – chronic active BCR signaling inhibition; ABC-DLBCL IkBa-CBG/CBR reporter, luminescence ratio, 4 h; Potency, µM (highest dose often 46.1 µM), for inactives: at the highest dose activity change, negative = inhibition, most hits filed as inhibitors; 340,000 tested, 0.05% active; active = well fitted inhibition curve with a large enough effect in the signal ratio, with a control signal flat, not every such curve was filed as active; inconclusive = small, poorly fitted or top-dose-only effect, or effect the other way, or a change in a side signal; the % refers to the signal ratio;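 also: potency is read from the fitted curve at half-maximal effect; plate controls were basal doxycycline-induced cells for no effect and cells given 10 µM MG132 for full effect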
#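 TMD8 human ABC-DLBCL cells with doxycycline-inducible IκBα–green luciferase fusion and unfused red luciferase, in 0.5% FBS medium; compounds up to 46 uM, 4 h at 37C. Green/red luminescence ratio, filter-overlap corrected, fitted to concentration-response curves.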
# Tb PGK inh – blocks T. brucei phosphoglycerate kinase; P07378; PGK/GAPDH coupled, Kinase-Glo luminescence, 60 min; Potency, µM (series often up to 57.5 µM), inactives show at the top dose activity change, negative = inhibition, usual class: inhibitors; 380,000 tested, 0.043% active; AID 602233; also: potency is read from the fitted curve at half-maximal effect; % is scaled to controls: 0 for no effect and ±100 for the full control effect; nearly all actives have a fitted effect of over 60% in size
# Target sequence (P07378 whole entry, looked up): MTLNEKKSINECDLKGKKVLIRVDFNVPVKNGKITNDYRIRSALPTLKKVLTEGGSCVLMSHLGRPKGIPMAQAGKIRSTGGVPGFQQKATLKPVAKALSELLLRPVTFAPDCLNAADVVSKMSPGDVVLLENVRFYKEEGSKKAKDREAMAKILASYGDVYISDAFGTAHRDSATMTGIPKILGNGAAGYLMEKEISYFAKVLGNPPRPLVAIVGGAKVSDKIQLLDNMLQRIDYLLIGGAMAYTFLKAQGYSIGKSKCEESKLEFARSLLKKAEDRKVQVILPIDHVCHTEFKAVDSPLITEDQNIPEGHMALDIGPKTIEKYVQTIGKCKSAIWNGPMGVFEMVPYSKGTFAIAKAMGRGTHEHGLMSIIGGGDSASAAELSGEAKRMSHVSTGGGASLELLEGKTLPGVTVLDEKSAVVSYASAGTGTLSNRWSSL
#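 Recombinant glycosomal PGK reaction used 1,3-bisphosphoglycerate generated in-well by GAPDH (100nM final) in 100mM TEA pH 7.6, 5mM MgCl2, 0.01% Tween-20. After 60 minutes at room temperature, ATP was read by Kinase-Glo Plus luminescence end-point.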
# Tb PFK inh-1 – inhibitors of T. brucei phosphofructokinase | Potency, µM (highest dose often 57.5 µM), without a hit: at the top dose activity, negative = inhibition, actives largely listed as inhibitors | 330,000 tested, 0.17% active | T. brucei PFK, ADP-Glo luminescence | O15648;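 also: potency is read from the fitted curve at half-maximal effect; 0% = uninhibited 1x PFK enzyme wells and -100% = no-enzyme wells; nearly all actives have a fitted effect of over 60% in size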
#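 In TEA buffer at pH 8.0 with 5 mM MgCl2, enzyme (1.25 nM) converted F6P (0.5 mM) and ATP (0.1 mM) for 45 min at room temperature. ADP product was read by luciferase luminescence.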
# Pin1 inhibitor – blocks the human prolyl isomerase Pin1 | Potency, µM (highest dose often 115 µM), inactives show top-dose activity, negative = inhibition, hits mostly inhibitors | AID 504891 | 390,000 tested, 0.009% active | Pin1 FP peptide displacement, HiFluor488, 10 min | Q13526; active = well fitted inhibition curve with a large enough effect in the polarisation, with a control signal flat, not every such curve was filed as active; inconclusive = small, poorly fitted or top-dose-only effect, or effect the other way, or a change in a side signal; inactive = no such curve, though single readings can be large or run the other way; the % refers to the polarisation; also: potency is read from the fitted curve at half-maximal effect; % is scaled to controls: 0 for no effect and ±100 for the full control effect
# Target sequence (Q13526 whole entry, looked up): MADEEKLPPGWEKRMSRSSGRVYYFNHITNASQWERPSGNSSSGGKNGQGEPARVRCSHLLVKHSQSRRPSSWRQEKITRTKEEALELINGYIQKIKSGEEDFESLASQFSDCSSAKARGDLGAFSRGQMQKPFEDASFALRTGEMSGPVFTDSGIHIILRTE
# PI4K2A inh – blocks human PI4K2A kinase activity; Q9BTU6; purified PI4K2A, ADP-Glo luminescence, 1 h; hits give low values; activity change, negative = inhibition, % at 76.9 µM; 420,000 tested, 0.13% active; AID 1346378; in the data active = activity change below about -50%; inconclusive = mostly about -30% to -49%;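 also: -100% = wells without enzyme as full effect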
#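 In this quantitative HTS, ADP production by PI4K2A was quantified luminescently after 1 h at ambient temperature; 100 microM adenosine served as plate-quality control.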
# TbPFK ATP – inhibits T. brucei PFK measured by ATP depletion; shares compounds with Tb PFK inh-1; Tb PFK enzyme, ATP depletion, Kinase-Glo Plus luminescence; Potency, µM (highest dose often 57.5 µM), inactives show at the top dose inhibition; 1,100 tested, 47% active; AID 504636; calls by dose curve; also: potency is read from the fitted curve at half-maximal effect; nearly all actives have a fitted effect of over 60% in size
# Tb PFK inh-2 – T. brucei PFK enzyme inhibition, hit validation; 1,100 tested, 41% active; shares compounds with Tb PFK inh-1; purified T. brucei PFK, ADP-Glo luminescence, 45 min; Potency, µM (highest dose often 57.5 µM), without a hit: top-dose activity change, negative = inhibition, most hits filed as inhibitors;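 also: potency is read from the fitted curve at half-maximal effect; plate controls were full PFK enzyme control for no effect and no enzyme control for full effect; nearly all actives have a fitted effect of over 60% in size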
# An asterisk follows results filed as active; i = inactive; ? = inconclusive; . = no result given. Unless noted, calls follow the shape of the dose curve; as a rule, active = well fitted curve in the direction sought with a large enough effect; inconclusive = small, poorly fitted or top-dose-only effect, or another doubt; inactive = no such curve, though single readings can be large; an effect the other way counts as inactive or inconclusive.
SMILES,Chronic BCR inh,Tb PGK inh,Tb PFK inh-1,Pin1 inhibitor,PI4K2A inh,TbPFK ATP,Tb PFK inh-2
Cc1[nH]nc2c1C(c1cc(Br)cs1)C(C#N)=C(N)O2 (centres undefined),?,i,?,4%,-1,?,?
O=C(N/N=C/c1ccncc1)c1ccc(NC(=O)c2cccc(Cl)c2)cc1,-1%,-10%,?,-17%,5,-28%,?
CSc1ccc(C(c2c(C)[nH][nH]c2=O)c2c(C)[nH][nH]c2=O)cc1,?,-9%,15µM*,-6%,-12,?,?
c1ccc(CN2C3=NCCCN3c3ccccc32)cc1,11%,i,-5%,-3%,-2,.,.
CC1=C(C(=O)Nc2ccccc2)C(c2ccc[nH]2)n2ncnc2N1 (centres undefined),?,.,?,?,?,?,-13%
O=C(Cc1c(Cl)cccc1Cl)Nc1ccc(S(=O)(=O)Nc2ncccn2)cc1,-8%,i,-3%,-5%,2,.,.
CCNC(=O)[C@@H]1CCCN1C(=O)[C@H](CCCN=C(N)N)NC(=O)[C@H](CC(C)C)NC(=O)CNC(=O)[C@H](Cc1ccc(O)cc1)NC(=O)[C@H](CO)NC(=O)[C@H](Cc1c[nH]c2ccccc12)NC(=O)[C@H](Cc1cnc[nH]1)NC(=O)[C@@H]1CCC(=O)N1,.,.,.,.,-3,.,.
Cc1ccc(/C=C2/C(=O)NC(=O)N(CCc3ccc(F)cc3)C2=O)o1,6%,-2%,1%,48%,-25,.,.
O=C(Nc1ccc2c(c1)OCO2)c1ccccn1,?,-15%,-5%,-1%,-14,.,.
Clc1ccc(CN2C3=NCCCN3c3ccccc32)c(Cl)c1,0%,-3%,10%,5%,11,.,.
O=C1CC(c2ccc(O)c(O)c2)Oc2c1ccc(O)c2O (centres undefined),9%,?,?,?,-20,1.9µM*,2.1µM*
COc1ccc(NCc2ccc([N+](=O)[O-])s2)cc1,-1%,1%,?,?,-11,13µM*,27µM*
CC(=O)N1CCc2cc(S(=O)(=O)N3CCN(S(=O)(=O)c4c(F)cccc4F)CC3)ccc21,.,.,.,0%,.,.,.
CN(C)S(=O)(=O)c1ccc(NC(=O)C2COc3ccccc3O2)cc1 (centres undefined),0%,2%,19µM*,1%,-2,12µM*,27µM*
Nc1cc(C(F)(F)F)ccc1S,.,.,.,.,-10,.,.
O=C(O)c1cc2ncc(-c3[nH]ncc3[N+](=O)[O-])cn2n1,4%,0%,?,?,4,-21%,?
CCOC(=O)c1cn(Cc2cccc(Cl)c2)nn1,0%,7%,?,-3%,-3,27µM*,?
NC(=O)c1cccn1Cc1cccc(Cl)c1,?,-7%,?,0%,1,?,?
O=c1cc2oc3cc(O)c(O)cc3c(-c3ccccc3O)c-2cc1O,?,?,?,?,-8,.,.
CCOc1ccc2nc(NC(=O)c3cccnc3)sc2c1,?,i,0%,10%,-4,.,.
O=Cc1ccccc1-n1cccn1,-2%,7%,-1%,-3%,1,.,.
CCO[C@H](Cc1ccc(OCCc2ccc(OS(C)(=O)=O)cc2)cc1)C(=O)O,.,.,.,.,-1,.,.
COc1cc(/C=C/c2ccc3cccc([N+](=O)[O-])c3n2)ccc1OCC(=O)O,-2%,-18%,?,-5%,9,-24%,26%
CCOc1ncc(F)c(=O)[nH]1,.,.,.,.,0,.,.
O=C(COC(=O)Cc1ccc(Cl)cc1)NCc1ccco1,0%,-24%,?,-11%,0,8.5µM*,6.7µM*
SMILES,Chronic BCR inh,Tb PGK inh,Tb PFK inh-1,Pin1 inhibitor,PI4K2A inh,TbPFK ATP,Tb PFK inh-2
NC(=O)c1ccc(NC(=O)CCCNC(=O)c2ccc(Cl)cc2)cc1,-1%,-6%,-17%,-2%,7,.,.
CCN1C(=O)N/C(=C/c2ccc(C)o2)C1=O,?,-6%,13µM*,1%,-1,?,?
CCN1CCN(C(=S)c2ccc(O)cc2)CC1,-1%,-2%,13µM*,1%,-2,6.7µM*,24µM*
CN1CN(c2cccc([N+](=O)[O-])c2)CN=C1N[N+](=O)[O-],0%,3%,27µM*,5%,3,?,?
O=C(Nc1cccs1)Nc1ccc(Br)cc1F,12%,-3%,?,14%,-21,?,?
CC1CCN(S(=O)(=O)c2ccc3c(c2)CCC(=O)N3CC(=O)Nc2cccc(C#N)c2)CC1,10%,14µM*,9.5µM*,?,-3,6µM*,12µM*
C=C(C)C(=O)Nc1ccc2c(c1)OCCOCCOCCO2,-2%,?,11µM*,.,-15,0.54µM*,0.67µM*
O=C(Nc1cccc(Cl)c1)O/N=C\c1ccncc1,?,-10%,-11%,-1%,13,.,.
Cc1c(P(=S)(c2ccccc2)c2ccccc2)c2ccccc2n1C(=O)Cc1ccccc1,.,.,.,8%,.,.,.
O=S(=O)(Nc1ccc(Cl)cc1)c1ccc(N2CCOCC2)c(NC(=S)NCCN2CCOCC2)c1,0%,-1%,?,-6%,-4,7.6µM*,13µM*
NC(=O)CC[C@@H]1NC(=O)[C@H](Cc2ccccc2)NC(=O)[C@H](Cc2ccc(O)cc2)NC(=O)CCSSC[C@@H](C(=O)N2CCC[C@H]2C(=O)N[C@@H](CCCN=C(N)N)C(=O)NCC(N)=O)NC(=O)[C@H](CC(N)=O)NC1=O,.,.,.,.,6,.,.
CCc1cccc2c(CCO)c[nH]c12,.,.,.,.,-1,.,.
CC1(C)CCC(=O)c2ccccc21,.,-4%,.,1%,-1,.,.
O=C(O)c1ccccc1NCCc1ccccc1,.,.,.,.,2,.,.
O=[N+]([O-])c1ccc(N2CCN(C(=S)c3cccc([N+](=O)[O-])c3)CC2)cc1,?,2%,19µM*,5%,-3,9.5µM*,24µM*
CC(=O)N[C@H]1[C@H]([C@H](O)[C@H](O)CO)OC(C(=O)O)=C[C@@H]1N=C(N)N,.,.,.,.,3,.,.
CCOC(=O)C(O)c1ccccc1 (centres undefined),.,.,.,.,-2,.,.
Cc1ccc(/C=C2/NC(=O)N(Cc3ccc(Br)cc3)C2=O)o1,-16%,-1%,15µM*,11%,4,?,?
O=C(c1cc2cc([N+](=O)[O-])ccc2oc1=O)n1cccn1,1%,-12%,?,-25%,-8,-1%,19%

# Screening data (PubChem)
